Screening data: PubChem BioAssay, several laboratories
PPC-1+TRAIL kill: PPC-1 cancer cell killing with TRAIL present; PPC-1 cells + TRAIL, ATPLite viability luminescence; cell killing (% activity), % at 4 µM or 5 µM; 0.41% of 220,000 active;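 active means cell killing above 50% in the first pass at 4 µM, then a duplicate retest at 5 µM averaging 50% or more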;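 further: plate controls were cells with TRAIL plus DMSO for no effect and medium-only wells lacking cells for full effect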
HSP90 refold inh: inhibitors of HSP90 luciferase refolding in rabbit reticulocyte lysate. luciferase refolding luminescence, 3 h. inhibition, % at 5.6 µM. 0.91% of 290,000 active. AID 1789;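 active means inhibition above the screen-wide mean plus 3 SD, computed separately per campaign, cut at about 16% in these data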;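 further: 0% = DMSO wells and 100% = 60 µM geldanamycin wells; inhibitors lower the luminescence because luciferase stays unfolded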
TROY signal inh: inhibitors of TROY-dependent NF-kB signaling; Q293 LMP1-TROYcd NF-kB luciferase reporter, 4 h; inhibition, % at 10 µM; 0.98% of 360,000 active; AID 1347056;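 active means compounds whose plate-normalised and pattern-corrected inhibition of the luciferase reporter signal at the single screening dose is 50% or more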
Platelet DG rel: modulates dense granule release in human platelets. human platelet-rich plasma, SFLLRN dense granule ATP release, luminescence. inhibition, %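 (compounds screened at 7.5 µM in platelet-rich plasma)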. 0.22% of 300,000 active. AID 1663;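 active means mean replicate score, as percent of positive control, at or above 50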
TRAIL sens C8: sensitizes caspase-8 expressing cells to TRAIL. 1% of 360,000 active. NB7+C8 cells + TRAIL, ATPlite viability luminescence. inhibition (viability loss, TRAIL sensitization), % at 10 µM;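 active means compounds causing at least 50% loss of cell viability in the single-dose screen, relative to plate controls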
TWEAK Fn14 block: TWEAK-Fn14 signaling inhibition; TWEAK-stimulated Fn14 reporter cells, luciferase luminescence, 8 h; inhibition, % at 10 µM; 2% of 360,000 active; in the data active means inhibition above about 50%
PPC-1 tox: kills PPC-1 cells | 50% of 1,200 active | PPC-1 viability, ATPlite luminescence, overnight | shares compounds with PPC-1+TRAIL kill | cytotoxicity, % at 5 µM;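 active means reconfirmed compounds whose average cytotoxicity reaches 50% or more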;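 further: 0% = DMSO-treated cells and 100% = wells holding medium but no cells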
HSP90 confirm: HSP90 inhibition, confirmation assay. shares compounds with HSP90 refold inh. rabbit reticulocyte lysate, luciferase refolding luminescence, 3 h. inhibition, % at 5.9 µM. 64% of 2,300 active. AID 1846; in the data active means inhibition above about 18%;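 further: 0% = vehicle wells and 100% = reference inhibitor wells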
luciferase ctr: firefly luciferase inhibition, HSP90 counter-screen; shares compounds with HSP90 refold inh; purified native firefly luciferase, luminescence; inhibition, % at 5.9 µM; 48% of 2,300 active; AID 1847;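 active means inhibition above the mean inhibition of all tested sample wells plus 3 SD, cut at about 10% in these data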;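 further: 0% = DMSO with luciferase and 100% = wells lacking luciferase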
Target sequence (P08659 whole entry, looked up): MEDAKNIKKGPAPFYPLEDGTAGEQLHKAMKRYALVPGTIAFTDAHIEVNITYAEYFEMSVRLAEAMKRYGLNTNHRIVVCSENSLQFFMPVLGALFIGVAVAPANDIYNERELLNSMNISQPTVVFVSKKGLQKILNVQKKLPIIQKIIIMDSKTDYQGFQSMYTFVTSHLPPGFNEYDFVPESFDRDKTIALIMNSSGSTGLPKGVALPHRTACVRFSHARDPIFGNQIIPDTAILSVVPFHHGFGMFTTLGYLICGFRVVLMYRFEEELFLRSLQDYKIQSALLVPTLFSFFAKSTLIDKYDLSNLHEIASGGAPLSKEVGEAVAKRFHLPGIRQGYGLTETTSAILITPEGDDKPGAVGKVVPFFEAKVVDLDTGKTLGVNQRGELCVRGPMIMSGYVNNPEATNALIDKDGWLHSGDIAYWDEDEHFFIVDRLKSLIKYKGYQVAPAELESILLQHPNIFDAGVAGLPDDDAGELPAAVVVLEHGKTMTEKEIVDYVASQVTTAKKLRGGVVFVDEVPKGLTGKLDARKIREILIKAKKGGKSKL
* = called active by the depositor. A selection: hits, their analogues and other compounds. The true share with any hit is near 3.5%.

Results for O=C(Nc1nc2ccccc2[nH]1)c1ccccc1F ?
PPC-1+TRAIL kill: 77.2*; HSP90 refold inh: 84.2*; TROY signal inh: 83.8*; Platelet DG rel: 86.8*; TRAIL sens C8: 89.7*; TWEAK Fn14 block: 102.5*; PPC-1 tox: 79.3*; HSP90 confirm: 94.6*; luciferase ctr: 88.0*

How did COC(=O)c1ccc2nc(NC(=O)C(C)(C)C)sc2c1 do in these assays?
PPC-1+TRAIL kill: 85.3*; HSP90 refold inh: 66.8*; TROY signal inh: 80.5*; Platelet DG rel: -1.5; TRAIL sens C8: 90.2*; TWEAK Fn14 block: 96.4*; PPC-1 tox: 86.2*; HSP90 confirm: 77.8*; luciferase ctr: 73.5*

How did CCN(CCO)c1ccc(N=Nc2cc(C)[nH]n2)cc1 do in these assays?
PPC-1+TRAIL kill: 77.4*; HSP90 refold inh: 57.5*; TROY signal inh: 69.0*; Platelet DG rel: -8.5; TRAIL sens C8: 85.9*; TWEAK Fn14 block: 90.6*; PPC-1 tox: 78.2*; HSP90 confirm: 76.4*; luciferase ctr: 67.7*

How did c1ccc(-c2nc(-c3ccccn3)no2)cc1 do in these assays?
PPC-1+TRAIL kill: 71.8*; HSP90 refold inh: 45.9*; TROY signal inh: 73.3*; Platelet DG rel: -9.6; TRAIL sens C8: 75.3*; TWEAK Fn14 block: 93.8*; PPC-1 tox: 66.0*; HSP90 confirm: 79.5*; luciferase ctr: 70.3*

Results for Cc1ccc(S(=O)(=O)N2CCOCC2)cc1C(=O)NC(=S)N1CC(C)OC(C)C1 (stereo not drawn) ?
PPC-1+TRAIL kill: -7.9; HSP90 refold inh: 1.9; TROY signal inh: 9.5; Platelet DG rel: 6.2; TRAIL sens C8: -6.9; TWEAK Fn14 block: 2.9

How did CC1(C(=O)NCc2ccc(F)c(F)c2)Cc2c(-c3cccc(C(F)(F)F)c3)ccnc2O1 (stereo not drawn) do in these assays?
TROY signal inh: 16.0; TRAIL sens C8: 0.2; TWEAK Fn14 block: 22.3

What do the screens show for `Cc1ccc2c(c1)sc(=NC(=O)c1cccs1)n2C`?
PPC-1+TRAIL kill: 88.3*; HSP90 refold inh: 27.6*; TROY signal inh: 58.5*; Platelet DG rel: 12.9; TRAIL sens C8: 91.4*; TWEAK Fn14 block: 89.1*; PPC-1 tox: 84.9*; HSP90 confirm: 83.9*; luciferase ctr: 79.7*

Results for Cc1csc(NC(=O)c2cc3c(s2)CCCCC3)n1 ?
PPC-1+TRAIL kill: 84.8*; HSP90 refold inh: 60.6*; TROY signal inh: 76.6*; Platelet DG rel: 25.6; TRAIL sens C8: 91.5*; TWEAK Fn14 block: 94.6*; PPC-1 tox: 82.1*; HSP90 confirm: 78.9*; luciferase ctr: 77.2*

How did CC(C)CNc1ncnc2[nH]ncc12 do in these assays?
TROY signal inh: 3.5; TRAIL sens C8: 2.7; TWEAK Fn14 block: 16.0

What do the screens show for `COc1ccc(C)cc1S(=O)(=O)NNc1nc(C)cc(C)n1`?
TROY signal inh: -10.6; TRAIL sens C8: -18.1; TWEAK Fn14 block: 10.8

What do the screens show for `CCOc1cccc2sc(Cl)nc12`?
PPC-1+TRAIL kill: 5.4; HSP90 refold inh: -0.5; TROY signal inh: -9.0; Platelet DG rel: -1.3; TRAIL sens C8: -23.3; TWEAK Fn14 block: 9.7; PPC-1 tox: 4.3

Results for Cc1ccc2nc(NC(=O)c3cccs3)sc2c1 ?
PPC-1+TRAIL kill: 51.7*; HSP90 refold inh: 18.8*; TROY signal inh: 23.2; TRAIL sens C8: 61.3*; TWEAK Fn14 block: 78.5*; PPC-1 tox: 54.0*; HSP90 confirm: 40.1*; luciferase ctr: 37.9*

How did COc1cccc(C(=O)Nc2ccc(NC(=O)C(C)(C)C)cn2)c1 do in these assays?
PPC-1+TRAIL kill: 70.9*; HSP90 refold inh: 33.2*; TROY signal inh: 65.0*; Platelet DG rel: 20.1; TRAIL sens C8: 76.9*; TWEAK Fn14 block: 75.4*; PPC-1 tox: 73.3*; HSP90 confirm: 48.5*; luciferase ctr: 37.2*

Results for Cc1ccc2oc(-c3cccc(N)c3)nc2c1 ?
PPC-1+TRAIL kill: 55.0*; HSP90 refold inh: 33.3*; TROY signal inh: 2.5; Platelet DG rel: 35.5; TRAIL sens C8: 62.6*; TWEAK Fn14 block: 51.0*; PPC-1 tox: 55.6*; HSP90 confirm: 43.2*; luciferase ctr: 38.3*

How did C#CCN(C[C@@H]1[C@@H](OC(=O)NCc2ccco2)[C@@H](OC(=O)NCc2ccco2)Cn2c(=O)ccc(=O)n21)S(=O)(=O)c1ccc(C)cc1 do in these assays?
TROY signal inh: 18.5; TRAIL sens C8: 15.2; TWEAK Fn14 block: 38.0

How did Cc1cnc(NC(=O)c2cc3c(s2)CCCC3)s1 do in these assays?
PPC-1+TRAIL kill: 72.0*; HSP90 refold inh: 43.4*; TROY signal inh: 56.6*; Platelet DG rel: 1.7; TRAIL sens C8: 92.5*; TWEAK Fn14 block: 86.5*; PPC-1 tox: 70.1*; HSP90 confirm: 66.0*; luciferase ctr: 64.3*

What do the screens show for `Cc1nnc(NC(=O)c2sc3ccccc3c2Cl)s1`?
PPC-1+TRAIL kill: 81.0*; HSP90 refold inh: 18.0*; TROY signal inh: -21.5; Platelet DG rel: -15.3; TRAIL sens C8: 86.9*; TWEAK Fn14 block: 45.9; PPC-1 tox: 81.0*; HSP90 confirm: 34.7*; luciferase ctr: 18.5*

What do the screens show for `Cc1ccc(SCc2cn3ccccc3n2)cc1`?
PPC-1+TRAIL kill: 22.7; HSP90 refold inh: 4.7; TROY signal inh: -56.8; Platelet DG rel: -27.3; TRAIL sens C8: 20.5; TWEAK Fn14 block: -6.7

How did NC(=O)c1cc(S(=O)(=O)NCCc2ccc(S(N)(=O)=O)cc2)cs1 do in these assays?
HSP90 refold inh: 1.8; TROY signal inh: 0.2; Platelet DG rel: 17.3; TRAIL sens C8: 1.5; TWEAK Fn14 block: 4.3

How did c1ccc(COc2ccc(OCCn3cncn3)cc2)cc1 do in these assays?
PPC-1+TRAIL kill: 8.7; HSP90 refold inh: -0.1; TROY signal inh: -64.2; Platelet DG rel: 4.5; TRAIL sens C8: -1.4; TWEAK Fn14 block: -13.0; PPC-1 tox: 11.0

Results for Nc1ccc(-c2nc3cc(N)ccc3s2)cc1 ?
PPC-1+TRAIL kill: 48.0; HSP90 refold inh: 25.0*; TROY signal inh: -15.4; TRAIL sens C8: 60.1*; TWEAK Fn14 block: -8.2; PPC-1 tox: 54.0*; HSP90 confirm: 47.2*; luciferase ctr: 38.8*

What do the screens show for `Cc1ccc(-c2nc(-c3ccccn3)no2)cc1`?
PPC-1+TRAIL kill: 92.8*; HSP90 refold inh: 93.6*; TROY signal inh: 86.5*; Platelet DG rel: 52.4*; TRAIL sens C8: 91.9*; TWEAK Fn14 block: 106.1*; PPC-1 tox: 92.4*; HSP90 confirm: 97.7*; luciferase ctr: 93.9*

Results for Nc1cnc(Nc2ccc(Br)cc2)nc1N ?
PPC-1+TRAIL kill: 2.4; HSP90 refold inh: -0.9; TROY signal inh: -11.0; Platelet DG rel: 0.5; TRAIL sens C8: 3.9; TWEAK Fn14 block: 25.5
